The values that follow come from PubChem BioAssay AID2314 (National Center for Advancing Translational Sciences (NCATS), 2010).

Molecules are shown by their SMILES. In all, about 300,000 compounds went through this assay and about 37,000 (12%) were called active. The sample holds actives, similar compounds and a random draw of the others, so the mix is not that of the screen. Unmarked numbers belong to inactive results. No stated cut-off is given here; in the data, active means max response mostly above about 13% (no sharp cut-off); inactive means mostly below about 14%.

The assay can be described thus: Cycloheximide Counterscreen for Small Molecule Inhibitors of Shiga Toxin. Further: read at 38.3 µM for the half of the compounds with a filed dose; 0% is about no effect. As to conditions: cell reporter, cycloheximide protein synthesis inhibition counterscreen; active compounds read high. A general note: The purpose of a counterscreen is to sort out artefacts and off-target activity.
Regarding `Nc1nonc1-c1noc(-c2ccc(Br)o2)n1`, the max response was 1.8%.

Consider `Oc1ccc(-c2onc3ccc(Cl)cc23)cc1`, for which the max response is 15.4%.

In the case of `O=C(Nc1ccc(Br)cc1)c1cc(S(=O)(=O)Nc2ccccn2)ccc1Cl`, the max response was 0.597%.

As to `Cc1cc(C(F)(F)F)nc(SCC(=O)Nc2nccs2)n1`, the max response was -1.23%.

For `CC[n+]1c(C)n(-c2ccccc2)c2ccc(NC(C)=O)cc21`, the max response was 8.88%.

In the case of `Cc1c(CCOC(=O)CC23CC4CC(CC(C)(C4)C2)C3)sc[n+]1Cc1ccc([N+](=O)[O-])cc1`, the max response is -3.94%.

As for `Oc1ccc(-n2nnnc2SCc2c(F)cccc2Cl)cc1`, the max response was -2.8%.

With `CCCOc1ccc(NC(=O)CC2C(=O)N(C)C(=S)N2Cc2ccc3c(c2)OCO3)cc1` (stereo unspecified), the max response was -2.42%.

Consider `CC1=C(C)CC(C(=O)NNC(=O)c2ccccc2O)C(C(=O)O)C1` (stereo unspecified), for which the max response was 15.2% (active).

As to `O=C(c1ccc(C(F)(F)F)cc1)C1CCCN(C(=O)c2csnn2)C1` (stereo unspecified), the max response is 1.58%.

Regarding `CCCNC(=O)COc1coc(CN2CCN(Cc3ccccc3)CC2)cc1=O`, the max response was -5.17%.

In the case of `CCOC(=O)Nc1ccc(S(=O)(=O)N(C)C(C)C)cc1`, the max response was 2.33%.

For the compound `Cc1ccc(NC(=O)CNCc2ccccn2)cc1S(=O)(=O)N(C)C`, the max response was 19.5%.

As to `CC(C)c1ccc(Cc2nnc(NCCCO)[nH]c2=O)cc1`, the max response is 12.2%.

Take `O=C(O)c1cc(S(=O)(=O)NC2CCCc3ccccc32)ccc1O` (stereo unspecified): the max response is 1.09%.

Take `COc1ccc(OC)c(NC(=O)Cc2cccs2)c1`: the max response was 5.9%.

As for `O=[N+]([O-])c1ccccc1SNc1ccccn1`, the max response was 0.9%.

On to `CCCc1cc(=S)n2c([nH]c3ccccc32)c1C#N`, for which the max response is 9.34%.

For the compound `CCOC(=O)C(=CNc1cccc(C)n1)C(=O)OCC`, the max response is 11.4%.

As to `CCc1cccc(CC)c1NC(=S)NCc1ccc2[nH]c(C)cc2c1`, the max response was -2.68%.

As to `COc1ccc(CCn2c(=N)c(C(=O)NCC3CCCO3)cc3c(=O)n4cccc(C)c4nc32)cc1OC` (stereo unspecified), the max response was -4.64%.

Turning to `COc1ccc2c(Cl)c(C(=O)NCc3ccco3)sc2c1`, the max response was 76.1% (active).

Regarding `CN1/C(=c2/s/c(=C3/C(=O)N(c4ccccc4)NC3=Nc3ccccc3)n(C)c2=O)C(C)(C)c2ccccc21`, the max response is -0.907%.

For `COc1ccc(CNc2nc3c(c(=O)[nH]c(=O)n3C)n2Cc2ccccc2)cc1`, the max response is 1.15%.

Consider `Cc1ccc2nc(-c3ccc(SCC(=O)Nc4cc(C)on4)nc3)[nH]c2c1`, for which the max response was 40.1% (active).

Consider `O=C(CC1NCCNC1=O)Nc1ccc(Oc2ccccc2)cc1` (stereo unspecified), for which the max response is 30% (active).

Consider `CC1CCN(C(=S)c2cccc([N+](=O)[O-])c2)CC1`, for which the max response is -0.525%.

For `O=C(CNC(=O)c1ccc(Br)o1)NCC1CCCO1` (stereo unspecified), the max response is -2.05%.

On to `CC(C)Oc1ccc(C(CC(=O)N2CCOCC2)C(C)C)cc1` (stereo unspecified), for which the max response was 0.501%.

Consider `NC(=O)c1c(Nc2nc3c(F)cccc3s2)sc2c1CCCC2`, for which the max response was 17.8% (active).

In the case of `Fc1cc(F)c2nc(Nc3nc4c(F)cccc4s3)sc2c1`, the max response is 13.2% (active).

As to `CN(C)C(=O)CCC(=O)N1CCCCC1C(=O)Nc1ccc(Oc2ccccc2F)cc1` (stereo unspecified), the max response was -1.6%.

On to `Cn1c(=O)c2cn(-c3cccc4ccccc34)cc2n(C)c1=O`, for which the max response was 18.7%.

`CCn1nc(C)c(CN2CCN(Cc3ccc(OC)c(C)c3C)C(CCO)C2)c1C` (stereo unspecified): the max response was -1.08%.

As for `CN(C(=O)c1cccc(OC2CCN(S(=O)(=O)N(C)C)CC2)c1)C1CCOC1` (stereo unspecified), the max response is 16.6%.

As for `O=C(C1CCN(S(=O)(=O)c2cccs2)CC1)N1CCCCCC1`, the max response was 10%.

As for `Cc1ccc(C(CNC(=O)Nc2ccccc2)N2CCN(C)CC2)cc1` (stereo unspecified), the max response is -1.45%.

Consider `CCOC(=O)N1CCN(C(=O)c2ccccc2N(Cc2ccccc2)S(=O)(=O)c2ccc(OC)cc2)CC1`, for which the max response is -5.35%.

With `CCSc1ccccc1C(=O)Nc1ccc2c(c1)OCO2`, the max response was 21.7% (active).

Consider `CCc1ccc(Nc2ncc3c(n2)CC(c2ccco2)CC3=O)cc1` (stereo unspecified), for which the max response is 26.7% (active).

In the case of `CCOC(=O)c1c(C)n(C)c2ccc(OC)c(NS(=O)(=O)CC)c12`, the max response was 3.73%.

For the compound `Cc1nn(-c2ccccc2)c(C)c1C(=O)OCC(=O)NC(=O)NC1CCCCC1`, the max response is 2.3%.

On to `CC(=O)N1c2ccc(S(=O)(=O)N3CCCC(C(=O)NCc4ccc(Cl)cc4)C3)cc2CC1C` (stereo unspecified), for which the max response was 10.9%.

Consider `CC1CC(C)CN(C(=O)C2CC(=O)N(c3ccc(F)cc3)C2)C1` (stereo unspecified), for which the max response is -5.15%.

For `COC(=O)c1ccc(COc2ccc(C#N)cc2)o1`, the max response was 0.875%.

`Cc1ccc(-c2nn(-c3ccccc3)cc2/C=C2\SC(=S)N(CCCCCC(=O)O)C2=O)o1`: the max response was 1.36%.

For `Cc1ccc(NC(=O)c2oc3ccccc3c2C)c([N+](=O)[O-])c1`, the max response is 29.7% (active).

Regarding `O=C(Nc1ccncc1)c1ccccc1[N+](=O)[O-]`, the max response was -7.9%.

On to `COc1ccc(/C=C/c2nnc(NC(=O)C(C)C)s2)cc1`, for which the max response is 13.9% (active).

Take `O=C(CN1CCCCCC1)Nc1ccc(Br)cc1Br`: the max response is 15.8%.

`COc1ccc(-c2csc(NC3OC(=O)c4ccccc43)n2)cc1` (stereo unspecified): the max response was 20% (active).

Consider `CCOC(=O)CSc1ccccn1`, for which the max response was -1.11%.

Consider `Nc1ccc(SCCN2C(=O)c3ccccc3C2=O)cc1`, for which the max response is 30.6% (active).

On to `CC(=O)Nc1ccc(NC(=O)COc2ccc(-c3ccccc3)cc2)cc1`, for which the max response is 1.23%.

Turning to `COc1ccc(NC(=O)CSc2nc(SC)ns2)c(OC)c1`, the max response was 42.1% (active).

In the case of `O=C(Nc1ccc(N2CCOCC2)cc1)c1ccc2c(c1)OCO2`, the max response was 36.8% (active).

As for `Cc1ccc(C(=O)N(CC(=O)NC2CCCC2)c2ccc(F)cc2)s1`, the max response is -2.41%.

As for `CC(=O)NN1C(=O)c2ccccc2NC1c1ccccc1` (stereo unspecified), the max response is -3.65%.

Regarding `COC(=O)C1=C(C)N(C(C)c2ccccc2)C(=O)/C1=C\c1ccco1` (stereo unspecified), the max response was 12.5%.

Take `Cc1cc(-c2ccc(C)c(S(=O)(=O)Nc3ccc(S(N)(=O)=O)cc3)c2)on1`: the max response was 4.89%.

On to `CCCOc1ccccc1-c1nc(SCCC(=O)O)n[nH]1`, for which the max response is -3.17%.

`O=C1C(=O)N(c2ccccc2)c2ccccc21`: the max response is -2.88%.

For `O=C(N/N=C/c1ccc2c(c1)OCO2)C(=O)N1CCCC1`, the max response is 46.6% (active).

`COc1ccc(C)cc1N(CC(=O)N1CCCC1)S(=O)(=O)c1ccccc1`: the max response is 9.95%.

For `O=C(c1cnc(Cl)c(Cl)c1)N1CCN(S(=O)(=O)c2ccc(F)cc2)CC1`, the max response was -7.24%.

`Cn1nnc2cc(C(=O)NCCC3=CCCCC3)ccc21`: the max response was 36.9% (active).
